Most compounds without a hit are left out; they make up all but 3.8% or so of the library.
GDH-TPI inh: GDH-TPI coupled enzyme inhibition counter-screen; GDH-TPI coupled enzyme counterscreen, NADH absorbance; inhibition, % at 4.8 µM; actives 1.2% (n = 360,000); in the data active means inhibition above about 30%;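 further: 0% = DMSO wells and 100% = wells lacking the enzyme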
Mtb hypoxia rep: Mtb hypoxia fluorescent reporter inhibition; fluorescence inhibition, % (concentration not given with the values); AID 1159583; actives 0.1% (n = 300,000); M. tuberculosis hypoxia-regulated fluorescent reporter, fluorescence; in the data active means fluorescence inhibition mostly above about 23%, no sharp cut-off; inactive means mostly below about 17%
PrP 5UTR inh: suppresses PrP 5' UTR mRNA reporter expression | cell-based PrP 5' UTR mRNA reporter, plate reader | inhibition, % (test concentration not listed) | actives 0.35% (n = 340,000) | AID 488862; in the data active means inhibition above about 52%; further: 0 = median of the neutral control wells
PrPC TRFRET: inhibitors of human cell surface prion protein PrPC; TR-FRET read-out; actives 0.43% (n = 370,000); inhibition, % at 13.8 µM; AID 720596; P04156; in the data active means inhibition above about 24%; further: 0% = median of the test wells and 100% = reference compound wells
FBA Mtb inh: inhibitors of M. tuberculosis fructose-bisphosphate aldolase; P9WQA3; purified M. tuberculosis FBA, fluorescence read-out; inhibition, % at 1 µM; actives 2.3% (n = 360,000); AID 588726; in the data active means inhibition above about 27%;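 further: 0% = vehicle and 100% = reference inhibitor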
Target sequence (P9WQA3 whole entry, looked up): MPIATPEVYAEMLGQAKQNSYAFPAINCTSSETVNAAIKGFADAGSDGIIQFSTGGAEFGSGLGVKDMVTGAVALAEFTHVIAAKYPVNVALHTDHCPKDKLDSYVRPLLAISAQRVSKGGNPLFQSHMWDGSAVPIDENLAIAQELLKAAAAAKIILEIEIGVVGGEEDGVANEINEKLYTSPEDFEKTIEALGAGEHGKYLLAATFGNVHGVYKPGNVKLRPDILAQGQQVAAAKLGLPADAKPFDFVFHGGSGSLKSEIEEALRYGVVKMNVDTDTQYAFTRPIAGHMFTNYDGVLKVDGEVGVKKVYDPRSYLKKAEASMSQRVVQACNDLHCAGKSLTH
Yp Topo-I inh: blocks Yersinia pestis topoisomerase I activity | Y. pestis Topo-I cleavage product accumulation, plate reader | activity, % at 10 µM | actives 0.064% (n = 360,000); in the data active means activity above about 50%, passing the limit was not always enough
An asterisk follows results filed as active; nt = no result given; + = active, no number.

SMILES | GDH-TPI inh | Mtb hypoxia rep | PrP 5UTR inh | PrPC TRFRET | FBA Mtb inh | Yp Topo-I inh
Nc1c(S(=O)(=O)c2cccs2)c2nc3ccccc3nc2n1/N=C/c1cccc(O)c1 | 45* | nt | -32 | -8 | 19 | 3
Cc1ccc(NC(=O)C(=O)NCc2ccc(/C=N/NC(=O)c3c(C)nc4ccccn34)o2)cc1 | 42* | nt | -11 | -9 | -2 | 26
CC(=O)c1sc2nc(C)cc(C)c2c1N | 19 | -7 | -97 | -31 | 22 | -5
COc1ccc(/C=N/NC(=O)c2nc(-c3ccccc3)n(-c3ccccc3)n2)cc1 | 33* | nt | 7 | 3 | 1 | -6
O=C(O)c1ccc2c(c1)C(=O)N(c1ncccn1)C2=O | 0 | 3 | -14 | -4 | 0 | -3
O=C(Nc1ccc(F)cc1)C(=O)c1c(O)[nH]c2ccc([N+](=O)[O-])cc12 | 38* | -5 | nt | nt | 3 | -3
Nc1nc(NCc2ccco2)nc(NCCO)c1[N+](=O)[O-] | 32* | 0 | -14 | -7 | -5 | 2
CN(C)N=Nc1ccc(S(=O)(=O)/N=C(\O)c2ccccc2)cc1 | 39* | nt | -1 | 4 | 1 | -8
Cc1ccc(C=NNC(=O)CSc2ccccn2)o1 | nt | 7 | nt | nt | nt | nt
O=C(NN=Cc1ccncc1)c1cccs1 | nt | 3 | nt | nt | nt | nt
O=C(NCc1ccccc1)C1=CC(c2csc3ccccc23)CC(OCc2ccc(CO)cc2)O1 (stereo not drawn) | nt | 9 | nt | nt | nt | nt
CN(C)c1ccc(/C=N/N2CCN(c3ccccn3)CC2)cc1 | 39* | nt | -67 | -1 | -3 | -2
Cc1cc(C)cc(C(=O)/C=C2\NC(=O)CS2)c1 | 39* | nt | -16 | 0 | -3 | -5
COc1cc(C=NNC(=O)c2nonc2N)cc(OC)c1OC | nt | 7 | nt | nt | nt | nt
Cc1ccc(C(=O)N/C(=C\C=C\c2ccccc2)C(=O)NCc2ccco2)cc1 | 36* | 2 | -9 | -10 | 4 | 16
C=C1CC(O)C2C(C)C(=O)OC2C2C1CC(O)C2C (stereo not drawn) | nt | 8 | nt | nt | nt | nt
CC1CCCCC1NC(=O)c1cc2c(=O)n3ccccc3nc2n1C (stereo not drawn) | 10 | 9 | -36 | -7 | 180* | 18
CC1CN(C(C)CO)C(=O)c2cccc(NC(=O)C3CC3)c2OC1CN(C)Cc1ccc(-c2ccccc2)cc1 (stereo not drawn) | nt | 4 | nt | nt | nt | nt
C#CCOCCOCCOCCNc1nc(N2CCN(C(=O)CCCCCCCCCCNC(=O)[C@H]([C@@H](C)CC)n3cc(CCCCCN)nn3)CC2)nc(N2CCN(C(=O)CCCCCCCCCCNC(=O)[C@H]([C@@H](C)CC)n3cc(CCCCN=C(N)N)nn3)CC2)n1 | 15 | nt | -2 | nt | 2 | 105*
Cc1ccc(C(CC(=O)c2ccco2)SCCO)cc1 (stereo not drawn) | 33* | nt | -40 | 5 | 1 | 5
O=C(/C=C\Nc1ccccn1)c1ccccc1 | 18 | nt | 40 | 1 | -1 | 1
CC/C(=N/NC(=O)c1ccccc1O)c1c(C)[nH]n(-c2ccccc2)c1=O | 31* | nt | -13 | 4 | 0 | -7
CC(NC(=O)c1ncn(C)c1C(=O)NC(C)c1ccccc1)c1ccccc1 (stereo not drawn) | nt | 5 | nt | nt | nt | nt
Cc1ccc(Cl)cc1-c1ccc(C=Nn2cnnc2)o1 | nt | -2 | nt | nt | nt | nt
COc1ccc(Cn2nnnc2CN(Cc2cc3ccc(C)cc3[nH]c2=O)C2CCCC2)cc1 | 13 | 3 | -5 | 9 | 0 | 25
SMILES | GDH-TPI inh | Mtb hypoxia rep | PrP 5UTR inh | PrPC TRFRET | FBA Mtb inh | Yp Topo-I inh
CCN(CC)c1ccc(/C=N/NC(=O)Cc2ccc(OC)c(OC)c2)cc1 | 46* | nt | -27 | -4 | 26 | 11
Cc1cc([N+](=O)[O-])nn1Cc1ccc(C(=O)N/N=C/c2ccc(N(C)C)cc2)cc1 | 40* | nt | -14 | 1 | -6 | 1
CCCOc1ccc(/C=N/Nc2ccccn2)cc1OC | 35* | nt | -101 | -8 | -8 | -17
Cc1cccc2cc(C#N)c(NCCNC(=O)NC3CCCCC3)nc12 | 0 | 12 | -23 | 7 | 4 | 6
O=C(CN1C(=O)S/C(=C\c2cccs2)C1=O)Nc1ccc(C(=O)O)c(O)c1 | 49* | -5 | -132 | -7 | -8 | 3
N=C1C(c2nc3ccccc3s2)=C(O)CN1NC(=O)c1ccccc1[N+](=O)[O-] | 14 | 2 | -34 | 2 | 0 | 9
Cc1ccc2nc(-c3ccc(Cl)cc3)c(Cc3cccc(Cl)c3)n2c1 | nt | nt | nt | -6 | nt | nt
COc1ccc(CNc2nc3nc(C)c(Cl)c(=O)n3[nH]2)cc1 | -1 | 23* | -12 | -1 | 2 | 1
COc1ccc(CNC(=O)COc2cc3c(c4oc(=O)cc(C)c24)CCC(C)(C)O3)c(OC)c1 | 12 | nt | nt | 2 | 34* | 24
CC(C)Sc1nc2c(c(=O)[nH]1)C(c1cccs1)C1=C(CC(C)(C)CC1=O)N2 (stereo not drawn) | 15 | 3 | -23 | 5 | 3 | 10
CNC(=O)c1ccc(-c2cc3onc(-c4ccccc4)c3c(=O)n2C)cc1 | 1 | 17 | -45 | 10 | 0 | 4
CC1CN(C(C)CO)C(=O)c2cccc(NC(=O)Nc3ccccc3)c2OC1CN(C)S(=O)(=O)c1ccc(F)cc1 (stereo not drawn) | nt | 5 | nt | nt | nt | nt
O=C(NN=Cc1ccncc1)C1CC1(c1ccccc1)c1ccccc1 (stereo not drawn) | nt | -4 | nt | nt | nt | nt
Cc1ccc(NC(=O)COC(=O)CCC2CCCC2)c(Br)c1 | 8 | 1 | -11 | -4 | 3 | 70*
COC(=O)C1=C(c2ccc(S(C)(=O)=O)cc2)CC2CCC1N2C(=O)NCCNC(C)=O (stereo not drawn) | nt | -7 | nt | nt | nt | nt
CCN(CC)c1ccc(C=Nc2ccc(C)cc2)c(O)c1 | 45* | nt | -14 | 2 | -2 | 0
CCc1cc2c(CN3CCN(CC)CC3)cc(=O)oc2cc1O | 16 | 12 | -21 | -1 | + | -11
COc1cc(/C=C/C(=O)c2ccc3c(c2)OCCO3)cc(OC)c1OC | 37* | -7 | -31 | -11 | -3 | 15
CN(C)C=Nc1ccc2nn(-c3ccccc3)nc2c1 | 10 | 9 | -101 | -10 | 177* | -1
CCOCCOC(=O)c1[nH]c2c(c1C)C(=O)CC(c1cc(OC)c(OC)c(OC)c1)C2 (stereo not drawn) | 7 | 15 | -1 | 13 | -3 | 16
Clc1cccc(CSc2nnc(-c3sccc3-n3cccc3)o2)c1 | 20 | nt | -4 | -2 | 0 | 58*
CCOC(=O)c1oc2cc(O)c(CC)cc2c(=O)c1-c1ccc2c(c1)OCCO2 | 12 | 13 | -10 | 5 | -1 | 1
O=C(NCCCN1CCOCC1)c1ccc2c(c1)N(Cc1ccccc1)CCS2 | 0 | 6 | -25 | -9 | 119* | -12
Cc1cc(C)n(CC(=O)NN=Cc2cc(Br)cc([N+](=O)[O-])c2O)n1 | nt | -3 | nt | nt | nt | nt
CCOC(=O)C1=C(c2ccccc2)OC(N)=C(C#N)C1c1cccs1 (stereo not drawn) | 10 | 2 | -23 | -5 | -1 | 6

Bioassay records from PubChem BioAssay.
